# According to PMC8384837, “Expanding the binding specificity for RNA recognition by a PUF domain”:
# Tests used:
# Experiment in all cases: yeast three-hybrid, YBZ-1, SC-Leu-His + 0.5 mM 3-AT, 4 days
# Details in all cases: tags: N-Gal4 AD-HA kept; label: inside an RPR1-promoter hybrid RNA with tandem MS2 sites; ssRNA
# PUM1 PUF domain R4-LRC = PUM1 PUF domain R4-LRC (Homo sapiens, UniProt Q14671 828-1176, N971L;H972R;Q975C)
# Summary of the method: (§1)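 Each repeat of the Pumilio-1 PUF domain was randomized at its three base-contacting residues, and these libraries were co-expressed from a centromeric plasmid with matching RNA elements in strain YBZ-1. After four days on SC-Leu (input) or SC-Leu-His + 0.5 mM 3-AT (selection), the repeat regions were PCR-amplified and Illumina-sequenced. The interaction score compares variant frequency between input and selection as a log change, computed in log2 with a pseudocount of 1 for absent variants.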
# PUM1 PUF domain R8-IYR = PUM1 PUF domain R8-IYR (Homo sapiens, UniProt Q14671 828-1176, N1122I;Q1126R)
# Summary of the method: as §1
# PUM1 PUF domain R5-RFC = PUM1 PUF domain R5-RFC (Homo sapiens, UniProt Q14671 828-1176, C1007R;R1008F;Q1011C)
# Summary of the method: as §1
# PUM1 PUF domain R6-RFV = target: T1, PUM1 PUF domain R6-RFV (Homo sapiens, UniProt Q14671 828-1176, N1043R;Y1044F;Q1047V)
# T1 sequence: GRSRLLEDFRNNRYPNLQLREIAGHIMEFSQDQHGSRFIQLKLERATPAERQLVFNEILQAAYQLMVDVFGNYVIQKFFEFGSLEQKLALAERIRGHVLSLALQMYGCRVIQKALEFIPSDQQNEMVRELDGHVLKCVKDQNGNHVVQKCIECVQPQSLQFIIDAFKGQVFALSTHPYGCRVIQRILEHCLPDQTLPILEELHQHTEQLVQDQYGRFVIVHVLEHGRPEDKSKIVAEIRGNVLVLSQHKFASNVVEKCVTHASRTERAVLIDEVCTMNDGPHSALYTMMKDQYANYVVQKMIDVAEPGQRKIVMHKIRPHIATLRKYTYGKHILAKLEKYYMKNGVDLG
# Summary of the method: as §1
# PUM1 PUF domain R3-CNE = PUM1 PUF domain R3-CNE (Homo sapiens, UniProt Q14671 828-1176, R936N;Q939E)
# Summary of the method: as §1
# PUM1 PUF domain R5-KRH = PUM1 PUF domain R5-KRH (Homo sapiens, UniProt Q14671 828-1176, C1007K;Q1011H)
# Summary of the method: as §1
# PUM1 PUF domain R3-TQE = PUM1 PUF domain R3-TQE (Homo sapiens, UniProt Q14671 828-1176, C935T;R936Q;Q939E)
# Summary of the method: as §1
# PUM1 PUF domain R7-RSC = PUM1 PUF domain R7-RSC (Homo sapiens, UniProt Q14671 828-1176, S1079R;N1080S;E1083C)
# Summary of the method: as §1
# PUM1 PUF domain R4-EYR = PUM1 PUF domain R4-EYR (Homo sapiens, UniProt Q14671 828-1176, N971E;H972Y;Q975R)
# Summary of the method: as §1
sequence,measurement,setting,value
GGCUAGAACUAGUGGAUCCCCCGGCGCCCGGCGGCUCGAGCCCGGGUAAGUGUAAAUAGUCUGCAUGCCGCCGGGCGCCAUGCCUGCAGGUCGACUCUAGAAAACAUG,binding signal,PUM1 PUF domain R4-LRC,4.01 log2 enrichment (interaction score)
same,binding signal,PUM1 PUF domain R8-IYR,4.7 log2 enrichment (interaction score)
same,binding signal,PUM1 PUF domain R5-RFC,3.35 log2 enrichment (interaction score)
same,binding signal,PUM1 PUF domain R6-RFV,3.56 log2 enrichment (interaction score)
same,binding signal,PUM1 PUF domain R3-CNE,2.27 log2 enrichment (interaction score)
GGCUAGAACUAGUGGAUCCCCCGGCGCCCGGCGGCUCGAGCCCGGGUAAGCGUAAAUAGUCUGCAUGCCGCCGGGCGCCAUGCCUGCAGGUCGACUCUAGAAAACAUG,binding signal,PUM1 PUF domain R8-IYR,6.47 log2 enrichment (interaction score)
GGCUAGAACUAGUGGAUCCCCCGGCGCCCGGCGGCUCGAGCCCGGGUAAGUGUCAAUAGUCUGCAUGCCGCCGGGCGCCAUGCCUGCAGGUCGACUCUAGAAAACAUG,binding signal,PUM1 PUF domain R5-KRH,4.38 log2 enrichment (interaction score)
same,binding signal,PUM1 PUF domain R5-RFC,5.11 log2 enrichment (interaction score)
GGCUAGAACUAGUGGAUCCCCCGGCGCCCGGCGGCUCGAGCCCGGGUAAGUGUAAGUAGUCUGCAUGCCGCCGGGCGCCAUGCCUGCAGGUCGACUCUAGAAAACAUG,binding signal,PUM1 PUF domain R3-CNE,3.08 log2 enrichment (interaction score)
same,binding signal,PUM1 PUF domain R3-TQE,2.29 log2 enrichment (interaction score)
GGCUAGAACUAGUGGAUCCCCCGGCGCCCGGCGGCUCGAGCCCGGGUAAGUCUAAAUAGUCUGCAUGCCGCCGGGCGCCAUGCCUGCAGGUCGACUCUAGAAAACAUG,binding signal,PUM1 PUF domain R7-RSC,2.75 log2 enrichment (interaction score)
GGCUAGAACUAGUGGAUCCCCCGGCGCCCGGCGGCUCGAGCCCGGGUAAGUGUAUAUAGUCUGCAUGCCGCCGGGCGCCAUGCCUGCAGGUCGACUCUAGAAAACAUG,binding signal,PUM1 PUF domain R4-EYR,3.63 log2 enrichment (interaction score)
GGCUAGAACUAGUGGAUCCCCCGGCGCCCGGCGGCUCGAGCCCGGGUAAGUGUACAUAGUCUGCAUGCCGCCGGGCGCCAUGCCUGCAGGUCGACUCUAGAAAACAUG,binding signal,PUM1 PUF domain R4-EYR,1.63 log2 enrichment (interaction score)
